Screening data from PubChem BioAssay.
The list is not random: actives were taken first. Their share in the collection is about 7.6%.
RORg inh – inhibitors of mouse ROR gamma transcriptional activity | P51450 | Drosophila S2 Gal4-RORgamma UAS-luciferase reporter, 20 h | Potency, µM (top dose mostly 53.6 µM), for the others: at the top dose activity change, negative = inhibition, hits mostly inhibitors | 310,000 compounds, 5.4% hits | AID 2551; note: potency is the fitted concentration of half-maximal effect; % is set by controls: 0 for no effect and ±100 for the full control effect; nearly all actives have a fitted effect of over 60% in size
Target sequence (P51450 whole entry, looked up, the tested form may be a part): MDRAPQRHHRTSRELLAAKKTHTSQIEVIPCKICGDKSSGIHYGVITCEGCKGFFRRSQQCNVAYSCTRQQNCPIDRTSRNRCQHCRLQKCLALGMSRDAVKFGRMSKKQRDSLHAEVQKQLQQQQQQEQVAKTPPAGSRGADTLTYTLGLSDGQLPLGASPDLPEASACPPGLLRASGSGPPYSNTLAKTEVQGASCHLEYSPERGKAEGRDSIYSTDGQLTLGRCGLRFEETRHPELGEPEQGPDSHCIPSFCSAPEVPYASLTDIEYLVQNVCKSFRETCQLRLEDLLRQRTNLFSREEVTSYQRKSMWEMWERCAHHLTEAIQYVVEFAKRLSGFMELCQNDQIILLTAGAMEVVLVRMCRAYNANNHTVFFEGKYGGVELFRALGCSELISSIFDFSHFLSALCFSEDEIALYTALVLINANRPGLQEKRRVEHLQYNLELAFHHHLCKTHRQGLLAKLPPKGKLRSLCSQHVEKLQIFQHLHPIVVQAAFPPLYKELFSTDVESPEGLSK
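Luminescence from a UAS-regulated Photinus luciferase reporter in stably transfected Drosophila Schneider cells is measured; decreased signal marks ROR gamma inhibition. Fusion expression is induced by 700 uM copper sulfate for 20 hr.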
p53 reactivation – restores transcriptional activity of mutant p53 | H1299 p53-A138V BP100-luciferase reporter, luminescence, 24 h | 320,000 compounds, 0.063% hits | Potency, µM (doses to about 92.2 µM), without a hit: at the highest dose activity change, positive = activation, hits mostly activators; note: potency is the fitted concentration of half-maximal effect; % of control where 0% means no effect; nearly all actives have a fitted effect of over 45% in size
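p53-null H1299 cells stably carrying temperature-sensitive p53-A138V and a BP100-luciferase reporter were pinned with compounds (4-point, 1:5 series) and held 24 hrs at 37 deg C. Luminescence was read 10 min after detection reagent.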
Gal4-VP16 FLuc – Gal4-VP16 reporter inhibition counter-screen; Drosophila S2 Gal4-VP16 UAS-luciferase, luminescence, 20 h; 310,000 compounds, 3.5% hits; Potency, µM (doses to about 53.6 µM), for the others: top-dose activity, negative = inhibition, usual class: inhibitors;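 note: Gal4-VP16 expression switched on by copper sulfate through the metallothionein promoter; potency is the fitted concentration of half-maximal effect; % is set by controls: 0 for no effect and ±100 for the full control effect; nearly all actives have a fitted effect of over 50% in size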
BRCA1 expr act – BRCA1 expression activation | Potency, µM (series often up to 46.1 µM), for the others: at the highest dose activation, most hits filed as activators | 380,000 compounds, 1.1% hits | MCF7-BRCA1-FFLuc reporter, luminescence, 48 h; response scale: scaled: vehicle 0%, 10 µM genistein 100%; note: potency is the fitted concentration of half-maximal effect; nearly all actives have a fitted effect of over 80% in size
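First, MCF7-BRCA1-FFLuc cells (2000/well) attach for 2 h; next, compounds are pin-added and incubated 48 h at 37 °C; finally, luciferase reagent is added and luminescence read after 15 min.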
Giardia killer – kills Giardia lamblia; Giardia lamblia trophozoite viability; activity change, % at 7.66 µM, hits read low; 340,000 compounds, 0.15% hits; AID 540267; in the data active = activity change below about -80%; inconclusive = between about -30% and that limit;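 note: parasites exposed to compound for two days anaerobically before the ATP read; % is set by controls: 0 for no effect and ±100 for the full control effect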
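Anaerobic 48 hrs incubation at 37 deg C of 100 trophozoites/well with test compounds; ATPLite 1-Step luminescence, 15-30 min RT, reports cellular ATP as viability.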
ELG1 DNA repair – blocks ELG1-dependent DNA repair in HEK293T cells. 330,000 compounds, 2.3% hits. HEK293T ELG1-luciferase reporter, luminescence, 16 h; DNA damage induced by 5-fluorouridine. AID 504467. Potency, µM (series often up to 46.1 µM), for inactives: at the highest dose activity change, negative = inhibition, hits mostly inhibitors; note: potency is the fitted concentration of half-maximal effect; % is set by controls: 0 for no effect and ±100 for the full control effect; nearly all actives have a fitted effect of over 55% in size
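Step one: seed 2,000 cells per well. Step two: pin-transfer compound or DMSO alongside 5-fluorouridine. Step three: incubate 16 hr, 37 °C, 5% CO2. Step four: add ONE-Glo, wait 30 min, read luminescence.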
The depositor's hits bear a star; ? = inconclusive; / = no result shown; [ ] = remark or other dose. Unless noted, calls come from the whole dose curve; as a rule, active = well fitted curve in the direction sought with a large enough effect; inconclusive = small, poorly fitted or top-dose-only effect, or another doubt; inactive = no such curve, though single readings can be large; an effect the other way counts as inactive or inconclusive.

SMILES	RORg inh	p53 reactivation	Gal4-VP16 FLuc	BRCA1 expr act	Giardia killer	ELG1 DNA repair
Cc1cc(C)c(C#N)c(N2CCN(CCOc3ccc(Cl)cc3)CC2)n1	26%	-3%	-2%	-32%	-3	18µM*
CCN(CC)S(=O)(=O)c1cccc(-c2nnc(SCCCC(=O)c3ccc(F)cc3)o2)c1	?	-2%	-19%	2%[1.84 µM]	6	16µM*
CC(C)(C)C(=O)NC(=S)NCCc1ccccc1	8.9µM*	15%	?	?	2	?
C/C(N)=C(/C#N)C(=O)CSc1nc2ccccc2c(=O)n1Cc1ccc(F)cc1	2.8µM*	-3%	3.5µM*	-28%	-17	?
Cc1ccc(C)c(NC(=O)C2CCN(c3nn4c(=O)cc(C)nc4s3)CC2)c1	/	/	/	0%	/	/
CCCCc1ccc(NC(=O)CSC2=C(C#N)C(c3ccco3)C3=C(CCCC3=O)N2)cc1 (configuration not stated)	-3%	20%	-8%	-88%	-21	18µM*
O=c1cc(CSc2nnc3ccccn23)c2c(ccc3ccccc32)o1	?	-10%	-2%	-25%	-6	-7%
C/C(=N\NC(=O)C1(C)CC1(Br)Br)c1ccc(NC(=O)C2CCC2)cc1 (configuration not stated)	3%	5%	-20%	-74%	-9	6.5µM*
OC(COc1ccccc1CNCc1cccnc1)CN1CCc2ccccc2C1 (configuration not stated)	0%	4%	-6%	3%	9	-3%
NC(=O)c1c(-c2ccc(Cl)cc2Cl)csc1NC(=O)Cc1ccccc1	?	13%	7.1µM*	-38%	-19	?
CCC1=NN(C(=O)C(=O)Nc2ccc(OC)cc2)C(O)(C(F)(F)F)C1 (configuration not stated)	?	3%	-22%	21%	-5	?
COc1cc2oc3cc(C#Cc4ccc(N)cc4)ccc3c(=O)c2cc1OC	/	/	/	5%	48	/
CCn1cc(/C=C/C(=O)c2ccc(O)cc2)c(C)n1	2.2µM*	?	4µM*	?	-26	?
CC(CCc1ccccc1)NC(=O)c1ccc(C(=O)NC(C)CCc2ccccc2)cc1 (configuration not stated)	4%	-1%	-5%	-61%	-3	5.2µM*
O=C(CCC1CCCN(C(=O)Cn2cnnn2)C1)NCc1ccccc1F (configuration not stated)	12%	4%	-4%	0%	-4	13%
CN(C)CCNC(=O)c1cc(Br)ccc1Cl	0%	11%	-13%	-5%	8	-19%
O=C(Nc1ncc(Cc2cccc([N+](=O)[O-])c2)s1)c1ccco1	?	6%	?	?	1	6%
Fc1ccc(Nc2nc(N/N=C/c3ccco3)nc(N3CCCCC3)n2)cc1	2.8µM*	-3%	5µM*	-22%	28	?
O=C1CCc2cc(S(=O)(=O)NCCc3ccc(Cl)cc3)cc3c2N1CC3	/	-5%	/	-16%	-10	12%
Cn1ccnc1SCC(=O)NC1CCCC1	-36%	3%	9%	-26%	-2	21%
CC1=NN(C(N)=S)C(=O)C1N=Nc1c(Br)cc(Br)cc1Br (configuration not stated)	1.4µM*	12%	1.3µM*	9%	?	3%
CCOC(=O)C/C(N)=N/NC(=O)c1ccc(Cl)cc1Cl	7.9µM*	3%	?	-4%	2	14%
CCCCNC(=S)Nc1cc([N+](=O)[O-])ccc1C	11µM*	-11%	?	-41%	-4	2%
CCN(CC)c1ccc(NC(=O)COC(=O)CCC(=O)c2ccc(F)cc2)cc1	1%	-6%	4%	-24%	12	?
CC(C)n1ncc2c(C(=O)Nc3ccc(S(C)(=O)=O)cc3)cc(C3CC3)nc21	/	-2%	/	-17%	-16	?
SMILES	RORg inh	p53 reactivation	Gal4-VP16 FLuc	BRCA1 expr act	Giardia killer	ELG1 DNA repair
COC(=O)c1sc2ncccc2c1OCc1ccccc1Cl	-7%	-7%	4%	0%	2	-9%
CCCNC(=S)N1CCN(C(c2ccccc2)c2ccccc2)CC1	11µM*	-2%	18µM*	-50%	-10	2%
CC1(C)Cc2c(sc3nnn(CC(=O)Nc4ccccc4)c(=O)c23)CO1	29%	-4%	-4%	-14%	1	?
O=C(NCCS(=O)(=O)N1CCN(C(=O)c2ccco2)CC1)c1ccccc1	/	/	/	32%	/	/
Cn1c(CCN2CCN(c3ccccn3)CC2)nc2cc(NS(=O)(=O)c3ccccc3)ccc21	22%	?	-2%	-35%	-18	9.2µM*
O=C1COc2ccc(C(=O)CSc3ccccc3C(=O)O)cc2N1	-18%	-4%	-22%	-1%	16	5%
CCC1C(=O)CC(c2ccco2)NC1c1ccco1 (configuration not stated)	39%	9%	9%	-9%	-12	-1%
Cc1cc(NC(=O)c2ccc(F)cc2F)n(-c2nc3ccccc3[nH]2)n1	1.1µM*	26%	1.8µM*	9%	-1	27%
N#CCCSC(=S)C1CCCC1=N (configuration not stated)	/	/	/	1%	/	/
Cc1ccc(OCCCC(=O)Nc2ccc(Cl)c(S(=O)(=O)N3CCOCC3)c2)cc1	/	-2%	/	-28%	-3	23µM*
COc1ccc(CCNC(=O)c2cc(C(=O)c3cc(C)ccc3O)cn(CCc3ccc(OC)cc3)c2=O)cc1	34%	5%	-21%	-29%	-26	13µM*
COc1ccc(CC(=O)OCC(=O)Nc2ccc(C(=O)Nc3ccc(OC)cc3)cc2)cc1	16%	5%	-8%	11µM*	10	?
CCOC(=O)C1=C(C)OC(=Cc2ccc(OC)cc2)C1=O	/	/	/	76%	/	/
O=C(NC(=S)Nc1ncc(Br)cc1Br)c1cncc(Br)c1	6.3µM*	/	?	-50%	-3	/
COc1ccc(CC(=O)Nc2nc(-c3ccc(OC)c(OC)c3)cs2)cc1OC	?	-7%	?	-63%	17	18µM*
N#C/C(=C(/O)c1ccco1)c1nc2ccccc2[nH]1	7.1µM*	3%	?	-47%	-8	-1%
COc1ccc(-c2nnc(NC(=O)c3ccc4c(c3)OCCO4)o2)cc1	1.1µM*	12%	1.3µM*	32%	-25	-1%
CCOC(=O)c1c(NC(=O)CN2CCOCC2)sc2c1CC(C)(C)OC2	9%[10 µM]	-2%	-4%	-5%	-14	8.2µM*
CCC(C)N1C(=O)N(c2cccc(Cl)c2)C(C)(O)CC1(C)C (configuration not stated)	5µM*	2%	26%	-4%	-20	7%
